eIF4E-4G inh – eIF4E–eIF4G protein interaction inhibitors, primary screen, biochemical, uHTS, TR-FRET, eIF4GI fragment | inhibition, % at 21.7 µM | AID 782, 2007 | 220,000 tested, 0.37% active | Eukaryotic translation initiation factor 4E (Mus musculus) + Eukaryotic translation … | TR-FRET eIF4E-eIF4GI(517-606) binding, 2 h;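 active means inhibition above about 30%, limit read from the data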;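 further: 0% = full FRET control wells and 100% = background wells lacking eIF4GI fragment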
Mcl-1 Bim block – inhibitors of Bim peptide binding to Mcl-1, primary screen, biochemical, bead-based flow cytometry, multiplex; 190,000 tested, 0.1% active; AID 1009, 2008; Bim peptide-Mcl-1 binding; Induced myeloid leukemia cell differentiation protein Mcl-1 (Homo sapiens), Q07820; inhibition, % at 10 µM; in the data active means inhibition above about 40%;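 further: 0% = no compound tracer wells and 100% = peptide blocker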
Target sequence (Q07820 whole entry, looked up): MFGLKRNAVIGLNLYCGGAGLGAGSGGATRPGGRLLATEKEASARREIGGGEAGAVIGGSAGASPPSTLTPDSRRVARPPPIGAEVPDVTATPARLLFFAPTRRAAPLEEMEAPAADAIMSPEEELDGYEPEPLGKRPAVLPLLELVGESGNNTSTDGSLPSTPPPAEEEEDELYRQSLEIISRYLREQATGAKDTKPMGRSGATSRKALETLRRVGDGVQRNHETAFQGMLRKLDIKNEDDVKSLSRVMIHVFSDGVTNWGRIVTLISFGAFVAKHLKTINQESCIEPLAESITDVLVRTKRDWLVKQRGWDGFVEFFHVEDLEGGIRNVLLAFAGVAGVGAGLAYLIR
14-3-3 Bad inh – inhibitors of 14-3-3 zeta/Bad binding, primary screen, biochemical, TR-FRET, bovine 14-3-3 zeta; 14-3-3 protein zeta/delta (Bos taurus), P63103; TR-FRET 14-3-3zeta/Dy647-pBad peptide displacement, 1 h; inhibition, % at 21.7 µM; 220,000 tested, 0.71% active;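 active means inhibition above about 70%, limit read from the data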;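 further: 0% = full 14-3-3 plus peptide FRET controls and 100% = background without 14-3-3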
Target sequence (P63103 whole entry, looked up): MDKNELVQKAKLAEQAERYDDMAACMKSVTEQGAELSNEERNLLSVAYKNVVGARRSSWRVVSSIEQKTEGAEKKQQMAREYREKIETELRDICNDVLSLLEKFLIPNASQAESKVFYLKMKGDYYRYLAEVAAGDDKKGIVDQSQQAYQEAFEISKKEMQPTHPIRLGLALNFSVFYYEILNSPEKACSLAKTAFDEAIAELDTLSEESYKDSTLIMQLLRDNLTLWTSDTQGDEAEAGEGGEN
Mcl1 Bid PPI – Mcl-1/Bid binding inhibitors, primary screen, biochemical, TR-FRET, 1536-well; 220,000 tested, 0.97% active; Induced myeloid leukemia cell differentiation protein Mcl-1 (Homo sapiens), Q07820; inhibition, % at 21.7 µM; TR-FRET Mcl-1/Bid-Dy647 peptide binding;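 active means compounds that cut the binding signal by more than half at the single screening dose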;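 further: His-tagged Mcl-1 with europium anti-His antibody binding Bid BH3 peptide; 0% = Mcl-1 plus peptide wells and 100% = peptide-only wells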
Mcl1-Noxa inh – Mcl-1/Noxa binding inhibitors, primary screen, biochemical, TR-FRET, 1536-well; TR-FRET Mcl-1/Noxa peptide binding, 2 h; Induced myeloid leukemia cell differentiation protein Mcl-1 (Homo sapiens), Q07820; inhibition, % at 21.7 µM; 220,000 tested, 1.5% active;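 active means compounds that cut the protein-peptide binding signal by more than 50% relative to plate controls in a single-dose test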;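 further: His-tagged Mcl-1 with rhodamine Noxa BH3 peptide and terbium anti-His antibody; 0% = Mcl-1 plus Noxa peptide wells and 100% = peptide-only wells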
MCL1-BIM inh – inhibitors of MCL1 binding to BIM-BH3, primary screen, biochemical, fluorescence polarization; inhibition, % at 10.9 µM; 320,000 tested, 0.68% active; GST-MCL1 / FITC-Bim-BH3 fluorescence polarization; Induced myeloid leukemia cell differentiation protein Mcl-1 (Homo sapiens), Q07820; AID 2057, 2009;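 active means inhibition above the mean inhibition of all tested compounds plus 3 SD, set per campaign, cut at about 40% in these data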;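 further: 0% = DMSO wells and 100% = unlabeled Bim-BH3 peptide control; higher means more loss of mP so more displacement of Bim peptide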
Numbers without * were called inactive; [ ] = dose if it differs, or a comment. Most compounds without a hit are left out; they make up all but 2.6% or so of the library.

Results for Cc1oc(-c2ccc(Cl)cc2)[n+]([O-])c1C ?
eIF4E-4G inh: 1.6; Mcl-1 Bim block: 0.0; 14-3-3 Bad inh: 83.8*; Mcl1 Bid PPI: -17.1; Mcl1-Noxa inh: 5.9; MCL1-BIM inh: 0.9

What do the screens show for `COc1ccc(NC(=O)c2ccco2)cc1NC(=O)c1ccco1`?
eIF4E-4G inh: 4.4; Mcl-1 Bim block: 41.0*; 14-3-3 Bad inh: -5.8; Mcl1 Bid PPI: 0.4; Mcl1-Noxa inh: -23.5; MCL1-BIM inh: 3.1

How did NNC(=O)c1ccc(NS(=O)(=O)c2ccc(Br)cc2)cc1 do in these assays?
eIF4E-4G inh: 3.3; 14-3-3 Bad inh: -5.9; Mcl1 Bid PPI: -14.4; Mcl1-Noxa inh: 1.0; MCL1-BIM inh: 8.2

What do the screens show for `CN1CCC(N(C)CC(=O)Nc2ccccc2N2CCOCC2)CC1`?
eIF4E-4G inh: 8.0; Mcl-1 Bim block: 3.0; 14-3-3 Bad inh: 78.8*; Mcl1 Bid PPI: 3.3; Mcl1-Noxa inh: 36.5; MCL1-BIM inh: 2.6

What do the screens show for `COc1ccc(-c2csc(Cc3nnc4n3CCCCC4)n2)cc1OC`?
eIF4E-4G inh: -0.7; Mcl-1 Bim block: 2.0; 14-3-3 Bad inh: 64.4; Mcl1 Bid PPI: 55.4*; Mcl1-Noxa inh: 62.5*; MCL1-BIM inh: 0.5

What do the screens show for `COC(=O)Cn1c(=NC(=O)c2sc3ccccc3c2Cl)sc2cc(S(N)(=O)=O)ccc21`?
eIF4E-4G inh: 7.0; Mcl-1 Bim block: -2.0; 14-3-3 Bad inh: 86.1*[fluorescence artefact?]; Mcl1 Bid PPI: -173.6; Mcl1-Noxa inh: -122.7; MCL1-BIM inh: -38.4

How did Cc1cc(SCC(=O)N/N=C/c2ccc(O)c(O)c2)c(C)cc1Br do in these assays?
eIF4E-4G inh: 7.2; Mcl-1 Bim block: 1.0; 14-3-3 Bad inh: -15.6; Mcl1 Bid PPI: 23.4; Mcl1-Noxa inh: 60.5*; MCL1-BIM inh: 28.9

How did COc1ccccc1NC(=O)C(=O)N/N=C/c1ccc([N+](=O)[O-])s1 do in these assays?
eIF4E-4G inh: -4.3; Mcl-1 Bim block: 4.0; 14-3-3 Bad inh: 84.4*; Mcl1 Bid PPI: 92.7*; Mcl1-Noxa inh: 92.5*

How did CCCC1C2CN(C(C)C)CC=C2C(C#N)=C(N)C1(C#N)C#N (configuration not stated) do in these assays?
eIF4E-4G inh: -0.1; Mcl-1 Bim block: -1.0; 14-3-3 Bad inh: 34.3; Mcl1 Bid PPI: -23.4; Mcl1-Noxa inh: 12.1; MCL1-BIM inh: 180.2*

What do the screens show for `CCc1cc(C(=O)OC)c(NC(=O)CSc2nccn2C)s1`?
MCL1-BIM inh: 2.9

What do the screens show for `Cn1c(=O)[nH]c(=O)c2c1nc(N/N=C/C(Br)=C/c1ccccc1)n2CCO`?
eIF4E-4G inh: 5.2; 14-3-3 Bad inh: 13.8; Mcl1 Bid PPI: 8.9; Mcl1-Noxa inh: 40.1; MCL1-BIM inh: -15.7

How did CCN(c1ccc(NC(=O)c2ccc(Cl)nc2)cc1)C(C)C do in these assays?
eIF4E-4G inh: 14.2; Mcl-1 Bim block: 0.0; 14-3-3 Bad inh: 0.1; Mcl1 Bid PPI: -61.4; Mcl1-Noxa inh: 79.1*; MCL1-BIM inh: -2.5

Results for CC1CCN(C(=O)C2(NC(=O)Nc3cccc(F)c3)CCCCC2)CC1 ?
eIF4E-4G inh: 0.9; Mcl-1 Bim block: 2.0; 14-3-3 Bad inh: -7.4; Mcl1 Bid PPI: -4.8; Mcl1-Noxa inh: 9.2; MCL1-BIM inh: 5.5

What do the screens show for `Cc1ccc(C2C(C(=O)c3cc4ccccc4o3)=C(O)C(=O)N2CCN2CCOCC2)o1` (configuration not stated)?
eIF4E-4G inh: 0.9; Mcl-1 Bim block: -2.0; 14-3-3 Bad inh: -2.8; Mcl1 Bid PPI: 51.2*; Mcl1-Noxa inh: 21.2; MCL1-BIM inh: 9.3

What do the screens show for `Cc1nc2c(-c3ccc(Cl)cc3)cnn2c2c1CCC2`?
eIF4E-4G inh: -4.3; Mcl-1 Bim block: 0.0; 14-3-3 Bad inh: -14.4; Mcl1 Bid PPI: 85.2*; Mcl1-Noxa inh: 14.4; MCL1-BIM inh: -10.7

How did c1ccc(Nc2nc(-c3ccccc3)nc3ccccc23)cc1 do in these assays?
MCL1-BIM inh: 0.1

What do the screens show for `O=c1cc(-c2ccco2)oc2c1ccc1ccccc12`?
eIF4E-4G inh: -3.0; Mcl-1 Bim block: -6.0; 14-3-3 Bad inh: 76.7*; Mcl1 Bid PPI: 8.4; Mcl1-Noxa inh: -2.8; MCL1-BIM inh: -38.3

What do the screens show for `Cc1nn(C)cc1S(=O)(=O)N1CCCCC1C` (configuration not stated)?
MCL1-BIM inh: 7.2

Results for CCCCOC(=O)Nc1ccc(N(C)C)cc1 ?
eIF4E-4G inh: 19.2; Mcl-1 Bim block: 1.0; 14-3-3 Bad inh: -11.3; Mcl1 Bid PPI: -48.3; Mcl1-Noxa inh: 74.7*; MCL1-BIM inh: 7.5

Results for O=[N+]([O-])c1ccc(C2=Nn3cnnc3SC2)cc1 ?
eIF4E-4G inh: 62.4*; 14-3-3 Bad inh: 6.9; Mcl1 Bid PPI: -11.3; Mcl1-Noxa inh: 8.4; MCL1-BIM inh: -2.3

Results for CCOc1cccc(OCCOCCN(C)Cc2ccccc2)c1 ?
eIF4E-4G inh: 4.2; Mcl-1 Bim block: 5.0; 14-3-3 Bad inh: -8.1; Mcl1 Bid PPI: -23.4; Mcl1-Noxa inh: -5.9; MCL1-BIM inh: 3.6

Results for O=C(COC(=O)c1ccc([N+](=O)[O-])s1)Nc1ccc(Cl)cn1 ?
eIF4E-4G inh: 7.5; Mcl-1 Bim block: -5.0; 14-3-3 Bad inh: -3.8; Mcl1 Bid PPI: 11.7; Mcl1-Noxa inh: 15.5; MCL1-BIM inh: 15.8

What do the screens show for `CC1CCC(NC(=O)c2cc(S(=O)(=O)N3CCCCC3)ccc2N2CCOCC2)CC1` (configuration not stated)?
MCL1-BIM inh: -13.3

What do the screens show for `O=C(COc1ncnc2cc([N+](=O)[O-])ccc12)NCc1ccc2c(c1)OCO2`?
eIF4E-4G inh: 1.6; Mcl-1 Bim block: 6.0; 14-3-3 Bad inh: 0.4; Mcl1 Bid PPI: 11.9; Mcl1-Noxa inh: 59.5*; MCL1-BIM inh: 8.7

Results for O=C(O)c1ccc2c(c1)C1C=CCC1C(c1cc3c(cc1Br)OCO3)N2 (configuration not stated) ?
eIF4E-4G inh: 1.9; Mcl-1 Bim block: -1.0; 14-3-3 Bad inh: 8.8; Mcl1 Bid PPI: -58.3; Mcl1-Noxa inh: 15.9; MCL1-BIM inh: 1.8

How did CCN(CC)c1ccc(NC(=O)CCCOc2cccc(C)c2)cc1 do in these assays?
eIF4E-4G inh: 34.0*; Mcl-1 Bim block: 1.0; 14-3-3 Bad inh: 6.7; Mcl1 Bid PPI: -49.2; Mcl1-Noxa inh: 77.0*

How did Cc1cccc(OCC(=O)Nc2ccccc2C(=O)N2CCOCC2)c1 do in these assays?
eIF4E-4G inh: -0.7; Mcl-1 Bim block: -3.0; 14-3-3 Bad inh: 3.9; Mcl1 Bid PPI: -30.1; Mcl1-Noxa inh: 59.3*; MCL1-BIM inh: 3.7
